From ChEMBL document CHEMBL2218924, “A broad activity screen in support of a chemogenomic map for kinase signalling research and drug discovery” (Biochem J, 2013) come the findings set out here.

MAP kinase-activated protein kinase 2 (Homo sapiens), sequence (P49137 whole entry, looked up): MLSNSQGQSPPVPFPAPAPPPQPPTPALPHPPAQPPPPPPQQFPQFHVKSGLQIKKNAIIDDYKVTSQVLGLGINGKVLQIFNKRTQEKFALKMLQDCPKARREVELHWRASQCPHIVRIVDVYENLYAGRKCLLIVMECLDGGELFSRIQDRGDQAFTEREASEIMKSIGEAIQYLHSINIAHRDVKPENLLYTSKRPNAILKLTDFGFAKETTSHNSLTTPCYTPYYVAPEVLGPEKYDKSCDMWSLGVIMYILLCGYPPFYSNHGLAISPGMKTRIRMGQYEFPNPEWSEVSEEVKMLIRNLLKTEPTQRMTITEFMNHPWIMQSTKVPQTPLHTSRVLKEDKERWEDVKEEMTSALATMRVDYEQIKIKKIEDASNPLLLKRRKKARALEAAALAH

For the first assay, the target named is Mitogen-activated protein kinase 1 (Homo sapiens) (UniProt P28482). The following applies: at 1 µM.
Mitogen-activated protein kinase 1 (Homo sapiens), sequence (P28482 whole entry): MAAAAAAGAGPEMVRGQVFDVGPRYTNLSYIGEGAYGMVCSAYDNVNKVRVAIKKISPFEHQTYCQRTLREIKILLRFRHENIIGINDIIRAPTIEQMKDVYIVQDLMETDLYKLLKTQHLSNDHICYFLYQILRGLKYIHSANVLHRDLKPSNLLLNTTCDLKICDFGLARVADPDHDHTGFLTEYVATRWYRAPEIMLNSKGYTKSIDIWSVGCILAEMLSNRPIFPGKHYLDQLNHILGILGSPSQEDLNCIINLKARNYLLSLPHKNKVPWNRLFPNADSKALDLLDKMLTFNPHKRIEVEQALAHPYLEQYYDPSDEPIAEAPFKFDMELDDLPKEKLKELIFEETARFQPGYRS
As for `CCOC(=O)c1c(C)[nH]c(/C=C2\C(=O)Nc3ccccc32)c1C`, the residual activity came out at 100%.
Turning to `Nc1n[nH]c2nc3ccccc3nc12`, the residual activity is 123%.
With `COc1cc2c(cc1OC)-c1n[nH]c(Nc3cccc(F)c3)c1C2`, the residual activity was determined as 103%.
On the same count and under the same terms, with `Cn1sc(=O)n(Cc2ccccc2)c1=O` the figure was 95%.
In the case of `Cc1cc(C)c(/C=C2\C(=O)Nc3ccccc32)[nH]1`, the residual activity turned out to be 98%.
Take `O=C1Cc2c([nH]c3ccc([N+](=O)[O-])cc23)-c2ccccc2N1`: the residual activity was found to be 109%.
Same read-out and setting: with `Oc1cccc(-c2nc(N3CCOCC3)c3oc4ncccc4c3n2)c1` the figure was 122%.
For `Cn1c2ccccc2c2c3c(c4c5ccccc5n(CCC#N)c4c21)CNC3=O`, the residual activity is 48%.
For `NC(=O)Nc1sc(-c2ccc(F)cc2)cc1C(N)=O`, the residual activity turned out to be 108%.
The same measure, in the same setting: to `O=c1c(-c2ccc(F)cc2)c(-c2ccncc2)[nH]n1-c1ccc(Cl)cc1` belongs 122%.

A further assay shares this target. The following applies: at 10 µM.
`CCOC(=O)c1c(C)[nH]c(/C=C2\C(=O)Nc3ccccc32)c1C`: the residual activity stood at 96%.
Regarding `COc1cc2c(cc1OC)-c1n[nH]c(Nc3cccc(F)c3)c1C2`, the residual activity worked out at 103%.
Still for that read-out and setting: with `Cn1sc(=O)n(Cc2ccccc2)c1=O` the figure was 92%; with `Cc1cc(C)c(/C=C2\C(=O)Nc3ccccc32)[nH]1`, 101%.
On the same count and under the same terms, with `Oc1cccc(-c2nc(N3CCOCC3)c3oc4ncccc4c3n2)c1` the figure was 119%.
The same measure, in the same setting: with `N#Cc1c(NC(=O)c2cccc3ccccc23)sc2c1CCCC2` the figure was 92%; with `Cn1c2ccccc2c2c3c(c4c5ccccc5n(CCC#N)c4c21)CNC3=O`, 44%; with `Nc1ncnc2c1cnn2-c1ccccc1`, 95%.
In the case of `NC(=O)Nc1sc(-c2ccc(F)cc2)cc1C(N)=O`, the residual activity was determined as 67%.
Regarding `O=S(=O)(c1cccc2cnccc12)N1CCCNCC1`, the residual activity was 80%.
On the same count and under the same terms, with `CC(C)[C@H](CO)Nc1nc(Nc2cc(N)cc(Cl)c2)c2ncn(C(C)C)c2n1` the figure was 66%.

The next assay concerns the target MAP kinase-activated protein kinase 2 (Homo sapiens) (UniProt P49137). The following applies: at 1 µM.
As for `N#C/C(=C\c1ccc(O)c(O)c1)C(=O)NCc1ccccc1`, the residual activity was 85%.
Same read-out and setting: with `CN(C)S(=O)(=O)c1ccc2c(c1)/C(=C/c1cc3c([nH]1)CCCC3)C(=O)N2` the figure was 81%; with `COc1cc2c(cc1OC)-c1n[nH]c(Nc3cccc(F)c3)c1C2`, 75%; with `Cn1sc(=O)n(Cc2ccccc2)c1=O`, 72%.
Consider `Cc1cc(C)c(/C=C2\C(=O)Nc3ccccc32)[nH]1`, for which the residual activity amounted to 100%.
The same measure, in the same setting: to `CC(C)(C)c1nc2c3ccc(F)cc3c3c(=O)[nH]ccc3c2[nH]1` belongs 79%.
Same read-out and setting: to `O=C1Cc2c([nH]c3ccc([N+](=O)[O-])cc23)-c2ccccc2N1` belongs 69%.
Same read-out and setting: to `Oc1cccc(-c2nc(N3CCOCC3)c3oc4ncccc4c3n2)c1` belongs 81%; to `O=C1NC(=O)C(c2cn(CCCO)c3ncccc23)=C1c1cnccn1`, 93%; to `Nc1ncnc2c1cnn2-c1ccccc1`, 92%.
`NC(=O)Nc1sc(-c2ccc(F)cc2)cc1C(N)=O`: the residual activity came to 92%.
Regarding `COc1ccc(Cl)cc1NC(=O)Nc1cc(C)nc2ccccc12`, the residual activity was 80%.
Take `CC(C)[C@H](CO)Nc1nc(Nc2cc(N)cc(Cl)c2)c2ncn(C(C)C)c2n1`: the residual activity turned out to be 89%.
